# VP16 counter – inhibits Gal4-VP16 luciferase reporter, ROR gamma counter-screen. Drosophila S2 Gal4-VP16 UAS-luciferase, luminescence, 20 h. Potency, µM (top dose mostly 53.6 µM), without a hit: at the highest dose activity, negative = inhibition, usual class: inhibitors. hit rate 3.5% among 310,000;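 further: Gal4-VP16 expression switched on by copper sulfate through the metallothionein promoter; nearly all actives have a fitted effect of over 50% in size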
# B2AR arrestin – recruits beta-arrestin to the human beta2-adrenergic receptor | beta-arrestin recruitment to beta2AR, cell-based reporter | AID 492947 | Potency, µM (highest dose often 46.1 µM), without a hit: at the highest dose activation, usual class: activators | hit rate 0.02% among 330,000 | P07550;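 further: 0% = DMSO controls and full agonism = EC100 isoproterenol or metaproterenol; nearly all actives have a fitted effect of over 65% in size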
# Target sequence (P07550 whole entry, looked up): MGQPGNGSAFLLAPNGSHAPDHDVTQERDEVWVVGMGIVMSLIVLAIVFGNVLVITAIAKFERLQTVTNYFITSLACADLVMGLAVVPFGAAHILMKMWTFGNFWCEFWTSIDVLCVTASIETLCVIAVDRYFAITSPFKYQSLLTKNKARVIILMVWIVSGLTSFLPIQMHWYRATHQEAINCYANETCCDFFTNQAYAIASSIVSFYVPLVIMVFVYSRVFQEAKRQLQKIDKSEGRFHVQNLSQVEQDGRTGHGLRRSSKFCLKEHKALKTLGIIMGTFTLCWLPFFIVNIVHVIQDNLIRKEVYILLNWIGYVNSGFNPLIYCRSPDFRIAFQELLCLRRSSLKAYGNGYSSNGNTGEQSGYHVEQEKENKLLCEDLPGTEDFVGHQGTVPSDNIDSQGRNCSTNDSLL
# NPSR antag – antagonists of human neuropeptide S receptor cAMP signaling; Q6W5P4; CHO-NPSR cells, cAMP TR-FRET, antagonist mode; Potency, µM (series often up to 38.3 µM), inactives show at the highest dose activity change, negative = inhibition, usual class: inhibitors; hit rate 1% among 220,000; AID 1461; further: nearly all actives have a fitted effect of over 50% in size
# RORgamma inh – blocks mouse ROR gamma transcriptional activity; P51450; Drosophila S2 Gal4-RORgamma UAS-luciferase reporter, 20 h; Potency, µM (titrated, usually from 53.6 µM), without a hit: at the highest dose activity change, negative = inhibition, usual class: inhibitors; hit rate 5.4% among 310,000; AID 2551; further: nearly all actives have a fitted effect of over 60% in size
#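 Schneider cells (Drosophila), stable Gal4 DBD–ROR gamma + UAS-luc; 1 hr cmpd preincubation; Cu2+ induction 700 uM final; 20 hr ambient; luminescence.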
# * marks the source's active call; other numbers are inactive results; ? = inconclusive; . = no result given; [ ] = dose if it differs, or a comment. Compounds with a hit are over-represented: about 5.7% of the library has one in this group of screens. The call rests on the fitted dose curve; in most records, active means well fitted curve in the direction sought with a large enough effect; inconclusive means small, poorly fitted or top-dose-only effect, or another doubt; inactive means no such curve, though single readings can be large; an effect the other way counts as inactive or inconclusive. Unless noted, on the % scale 0 is the no-effect control and ±100 the full control effect; potency means the concentration at half of the fitted maximal effect.
SMILES,VP16 counter,B2AR arrestin,NPSR antag,RORgamma inh
Cc1ccccc1C(=O)Nc1ccnc(-c2ccncc2)n1,-1.6%,3.2%,4.4%,-15.6%
COc1ccc(C(=O)Oc2c(CN3CCOCC3)cc(Cl)c3cccnc23)cc1,6.31µM*,?,-13.3%[46.1 µM],6.31µM*
CC1CCc2c(sc(NC(=O)CCc3nc4ccccc4c(=O)[nH]3)c2C#N)C1 (stereo not drawn),.,0.0%,.,.
COc1cccc(N2CCN(C(=O)CCCCCn3c(=S)[nH]c4cc5c(cc4c3=O)OCO5)CC2)c1,-25.8%,0.0%,.,2.24µM*
O=C(NC(=S)NNC(=O)c1ccccc1O)c1ccco1,3.55µM*,-3.6%,6.0%,-18.6%
O=C(NCCc1cscn1)C1CCC(=O)N(Cc2ccc(Cl)cc2)C1 (stereo not drawn),?,0.1%,.,20µM*
Cn1ncc(Cl)c1C(=O)NC(=S)Nc1sc2c(c1C#N)CCCCC2,?,-0.9%,-6.1%[46.1 µM],11.2µM*
COc1ccc2nc(C)cc(N/N=C/c3cccc(OC)c3O)c2c1,11.2µM*,0.9%,.,?
COc1ccccc1/C=N/NC(=O)c1cccc2ccccc12,6.7%,0.6%,.,-40.3%[1.91 µM]
COc1cc2[nH]c(=S)n(Cc3ccco3)c(=O)c2cc1OC,?,0.0%,-20.8%[46.1 µM],11.2µM*
Cc1[nH]n(-c2ccccc2)c(=O)c1C=NCc1ccncc1,7.2%,0.0%,1.6%,-3.9%
CNc1ccccc1C(=O)OC(C)C(=O)Nc1ccc(Cl)cn1 (stereo not drawn),-10.8%,-0.9%,.,20.7%
O=C(CSc1ncc(-c2ccc(F)cc2)n1Cc1ccco1)Nc1nccs1,-5.2%,0.2%,-19.7%[46.1 µM],-23.5%
O=S(=O)(c1cccc(NC(=S)N2CCN(c3cccc(Cl)c3)CC2)c1)C(F)F,?,-0.7%,?,12.6µM*
CN1CCN(CCc2nc3cc(NC(=O)COc4ccc([N+](=O)[O-])cc4)ccc3n2C)CC1,-0.2%,-1.1%,.,-17.0%
C=CCNC(=S)Nc1cc(Cl)ccc1OC,?,-0.4%,12.2%,12.6µM*
CN(C(=S)NC(=O)/C=C/c1ccc(F)cc1)C1CCCCC1,2.51µM*,-1.1%,-47.2%,1.26µM*
COc1ccccc1-n1nnnc1SCC(=O)NC1CCCCC1,6.7%,0.2%,.,42.1%
Cc1ccccc1NC(=S)N(Cc1cccnc1)Cc1ccccc1Cl,-15.5%,-0.2%,-19.8%,2.24µM*
CN(CC(=O)Nc1ccc(SC(F)F)cc1)C1CCCCC1,0.2%,0.1%,-5.2%,22.3%
CN(C)c1cc(-c2cccc(NS(C)(=O)=O)c2)ncn1,-6.2%,.,.,13.3%
CNC(=O)c1[nH]cnc1C(=O)Nc1ccccc1C,7.94µM*,-0.6%,-0.7%[46.1 µM],11.2µM*
CCCC[C@]12Cc3ccccc3[C@H](O1)C1=C(O2)C(=O)c2ccccc2C1=O,-8.7%[10 µM],0.1%[9.22 µM],.,-3.0%[10 µM]
O=C(CSc1nc(-c2ccccc2)ns1)N1CCOCC1,-14.3%[10 µM],-0.9%,12.2%,-25.5%
CCCCC(=O)NC(=S)NNS(=O)(=O)c1ccccc1,20µM*,-2.0%,3.5%[46.1 µM],12.6µM*
SMILES,VP16 counter,B2AR arrestin,NPSR antag,RORgamma inh
O=C1C=C(NCc2ccccc2)CCC1,14.8%,0.4%,29.1%,-39.8%
CN(C)c1ccc(CNC(=O)CCNS(=O)(=O)c2cc(Br)cnc2N)cc1,-2.2%,0.1%,.,-25.5%
Cc1cccc(-n2c(Cn3nc(C)c([N+](=O)[O-])c3C)n[nH]c2=S)c1,-4.7%,-0.3%,-4.7%[46.1 µM],11.2µM*
CSc1nnc(-c2cc3c(s2)-c2ccccc2CC3)o1,-30.0%,0.2%,-7.2%[46.1 µM],1.26µM*
CC(C)NC(=S)N/N=C1\CCCCc2ccccc21,2µM*,0.3%,-34.2%,0.794µM*
CC(=O)Nc1ccc(Cl)c(C(N)=O)c1,0.2%,0.2%,2.0%[46.1 µM],-5.8%
Cc1cccc2c1NC(=O)C2(c1ccc(O)cc1)c1ccc(O)cc1,-6.2%,0.5%,-23.2%[46.1 µM],10.0%
Cc1ccc(C)c(C2=NNC(=NCc3ccccc3)SC2)c1,?,3.3%,-27.1%,7.94µM*
Cc1nn2c(nc1=O)NNC2(C)C(C)(C)C (stereo not drawn),-13.8%,?,6.8%,11.2µM*
Cn1ncc2c(Nc3ccc(Cl)cc3)ncnc21,?,-1.1%,.,28.2%
CO[C@H]1COC(=O)[C@H](C)NC(=O)C/C=C\[C@@H](C)[C@@H](NS(=O)(=O)c2ccc(C)cc2)COC(=O)C/C=C\[C@@H]1C,-3.7%[10 µM],.,.,-6.0%[10 µM]
Cc1cc(/C=N/Nc2nc(N)ncc2[N+](=O)[O-])c(C)n1-c1cccc(C(F)(F)F)c1,?,0.1%,-30.5%,6.31µM*
Cc1onc(-c2ccccc2)c1C(=O)Oc1cccnc1,-5.6%,0.1%,-5.3%[46.1 µM],7.94µM*
Cc1cccc(/C=N/NC(=O)NC2CCCCC2)c1,-14.1%,-2.6%,23.2%,12.0%
COc1ccc(/C=C2\SC(=NCc3ccccc3)NC2=O)cc1,-7.0%,-1.5%,-14.5%[46.1 µM],42.9%
COc1ccc(NC(=S)NCCc2c[nH]c3ccccc23)cc1,12.6µM*,4.8%,-10.1%,14.1µM*
COc1cc(/C=C/[N+](=O)[O-])ccc1OC(=O)c1cc2ccccc2oc1=O,7.08µM*,5.2%,.,15.8µM*
Cc1ccc(CNCC(=O)Nc2ccc(N3CCOCC3)cc2)cc1,-8.0%,-0.4%,-27.6%,5.1%
CCOC(=O)NC(=S)c1ccc[nH]1,?,0.4%,7.2%,12.6µM*
Cc1cc(C(=O)NNC(=S)NC(=O)/C=C/c2ccccc2Cl)n[nH]1,12.6µM*,-1.5%,-12.2%[46.1 µM],?
Cc1cc(C)nc(Nc2n[nH]c(-c3ccccc3Br)n2)n1,?,0.1%,-27.0%[46.1 µM],14.1µM*
c1cncc(CNc2ncncc2-c2ccc3c(c2)OCO3)c1,7.9%,.,.,3.3%
O=C(NC1CCN(Cc2ccccc2)CC1)c1cccc(S(=O)(=O)Nc2ccc(SC(F)F)cc2)c1,.,0.2%,.,.
COc1cc(NC(=S)NCCO)c(OC)cc1Cl,2.4%,0.4%,-7.6%,12.0%
C(=C\c1ccccc1)/C=N/Nc1nc2ccccc2s1,?,0.1%,-7.5%[46.1 µM],7.94µM*
COC(=O)[C@@H]1[C@@H](O)[C@]2(O)c3ccccc3O[C@]2(c2ccccc2)[C@H]1c1ccccc1,3.7%[10 µM],.,.,4.6%[10 µM]
Cc1[nH]c(=S)c(C#N)c(C)c1CCC#N,-15.7%,-0.8%,7.0%,14.1µM*

# Source: PubChem BioAssay (National Center for Advancing Translational Sciences (NCATS))
